# Source: PubChem (National Center for Advancing Translational Sciences (NCATS))
# This is a sample that favours compounds with a hit; in the whole collection about 11% have one here.
# AmpC no deterg – blocks E. coli AmpC beta-lactamase in detergent-free assay. 330,000 tested, 0.52% active. Potency, µM (top dose mostly 57.1 µM), most hits filed as inhibitors. AmpC nitrocefin hydrolysis, absorbance 480 nm, 0.0001% Triton. P00811; also: nearly all actives have a fitted effect of over 20% in size
# Target sequence (P00811 whole entry, looked up): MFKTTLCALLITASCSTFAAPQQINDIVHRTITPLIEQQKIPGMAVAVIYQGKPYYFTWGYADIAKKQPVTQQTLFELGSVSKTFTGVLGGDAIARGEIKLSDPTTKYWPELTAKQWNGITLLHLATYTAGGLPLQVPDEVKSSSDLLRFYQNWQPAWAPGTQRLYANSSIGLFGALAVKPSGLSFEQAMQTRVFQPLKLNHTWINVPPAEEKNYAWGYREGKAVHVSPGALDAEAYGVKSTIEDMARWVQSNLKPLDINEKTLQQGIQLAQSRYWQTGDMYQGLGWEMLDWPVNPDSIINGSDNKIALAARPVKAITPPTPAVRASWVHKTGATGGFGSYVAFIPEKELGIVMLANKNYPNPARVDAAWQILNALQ
#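 AmpC (5.3 nM in the dispensed reagent) in 20 mM phosphate pH 7.0 with 0.01% (detergent screen) or 0.0001% Triton X-100 was preincubated with compounds for 15 min at room temperature. Nitrocefin was then added from an 800 uM solution, and hydrolysis was followed at 480 nm.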
# Pf growth 96h – P. falciparum growth inhibition at 96 hour, primary screen for plastid delayed-death inhibitors; Potency, µM (top dose mostly 28.7 µM), hits mostly inhibitors; 320,000 tested, 6.9% active; AID 504834; P. falciparum luciferase reporter growth, 96 h
#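 Parasite growth measured via integrated firefly luciferase reporter in P. falciparum. Infected erythrocytes at 2% hematocrit, 0.05% parasitemia final were treated 96 hours at 37 C under 5% CO2, and luminescence was read.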
# AmpC detergent – blocks E. coli AmpC beta-lactamase in detergent assay; P00811; AmpC hydrolysis of nitrocefin, absorbance 480 nm, 0.01% Triton; Potency, µM (doses to about 114 µM), hits mostly inhibitors; 370,000 tested, 0.041% active; also: nearly all actives have a fitted effect of over 25% in size
#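 20 mM phosphate pH 7.0 + 0.01% (detergent screen) or 0.0001% Triton X-100; 5.3 nM AmpC reagent; cpd preinc 15 min RT; nitrocefin (800 uM stock) to start; A480 q20 s × 4 min; Activity was normalised to no-enzyme and no-compound control wells.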
# HCV inhibitor – HCV inhibition. Huh7.5.1 HCVcc-Cre infection, luciferase reporter, 44 h. Potency, µM (doses to about 41.8 µM), actives largely listed as inhibitors. 340,000 tested, 3.4% active. AID 651820
#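 Cells seeded at 1,000/well and cultured 4 h, then compounds added followed by HCVcc-Cre virus (~0.5 moi). After 44 h further culture, luciferase substrate was added, plates held 15 min at room temperature, and luminescence read for 15 sec.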
# AMA1 RON2 block – disrupts binding of P. falciparum AMA1 to RON2; AlphaScreen AMA1-biotinylated RON2 peptide binding; Potency, µM (series often up to 58.2 µM), most hits filed as inhibitors; 360,000 tested, 0.2% active; AID 720542; also: nearly all actives have a fitted effect of over 45% in size
#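 AMA1 (3D7) with his tag at 25 nM final met compounds first, then biotinylated RON2 peptide at 25 nM; detection used donor plus acceptor beads, 10 µg/mL apiece, read by AlphaScreen after 30 min at room temperature.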
# Pf growth 48h – inhibits P. falciparum growth in the first generation, 48 h; P. falciparum luciferase growth in erythrocytes, 48 h; Potency, µM (highest dose often 28.7 µM), usual class: inhibitors; 310,000 tested, 5.9% active; AID 504832
#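 Growth was read as firefly luciferase luminescence after a 48 h, 37 C, 5% CO2 exposure of compounds to reporter-bearing P. falciparum cultures (0.1% parasitemia, 2% hematocrit final) in Albumax-supplemented RPMI 1640.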
# Hits are given with their value; n = inactive; u = inconclusive; x = no result shown; [ ] = another dose, or the depositor's remark. Calls follow the shape of the dose curve; as a rule, active = well fitted curve in the direction sought with a large enough effect; inconclusive = small, poorly fitted or top-dose-only effect, or another doubt; inactive = no such curve, though single readings can be large; an effect the other way counts as inactive or inconclusive.
SMILES,AmpC no deterg,Pf growth 96h,AmpC detergent,HCV inhibitor,AMA1 RON2 block,Pf growth 48h
COC(=O)c1cc2sccc2n1CC(=O)Nc1cc(Cl)ccc1OC,x,x,n,x,x,x
Cc1ccc(C)c(N2CCN(C(=O)c3cccn3-c3nnc(N4CCCCC4)s3)CC2)c1,x,x,n,x,x,x
Nc1c(C(=O)NC2CC2)c2nc3ccccc3nc2n1-c1ccc2c(c1)OCO2,n,u,n,u,n,n
C=CCN1C(=O)c2ccccc2NC1c1ccc(Br)s1 (stereo not drawn),n,10µM,u,n,n,13µM
FC(F)(F)c1cnc(Sc2nnc(-c3cccs3)n2CC2CCCO2)c(Cl)c1 (stereo not drawn),n,x,n,n,n,7.4µM
N#Cc1ccc2c(c1)C[C@]1(c3ccsc3)OC3=C(C(=O)OC4(CCCCC4)C3)C2O1,n[11.4 µM],u,u,x,x,u
O=C(Nc1ccccc1-c1ccccc1NC(=O)c1ccco1)c1ccco1,n,u,u,n,n,10µM
C=CCOc1ccc(C(c2c(C(=O)O)[nH]c3ccccc23)c2c(C(=O)O)[nH]c3ccccc23)cc1,22.4µM,n,n,n,n,n
CC1CCCN(C(=O)CCl)C1 (stereo not drawn),n,1.5µM,n,n,n,4.7µM
CC1CN(O)C2CCc3c(no[n+]3[O-])C12O (stereo not drawn),x,n,n,n,n,n
NC1=NC(=O)/C(=C/c2ccccc2OS(=O)(=O)c2ccccc2)S1,n,n,u,u,n,10µM
CCOC(=O)c1ccc(CN(Cc2ccc(Cl)cc2Cl)S(=O)(=O)c2cccc(Cl)c2)cc1,x,x,n,x,x,x
Cc1cccc2cc(CN(Cc3nnnn3C3CCCCC3)C3CCCC3)c3nnnn3c12,n,x,n,u,n,12µM
CC(C)CCNC(=O)c1nnc(Cc2ccc(Cl)cc2)o1,n,8.3µM,n,n,n,x
CCN(c1ccccc1)S(=O)(=O)c1ccc(NC(=O)c2nc(SC(C)C)ncc2Cl)cc1,x,x,n,x,x,x
CCN1CCN(CCNC(=O)c2ccc(/C=C3\Sc4ccccc4N(Cc4ccccc4F)C3=O)cc2)CC1,n,u,n,11µM,n,u
O=C1CCN(CCc2ccccc2)CCN1[C@H](COc1ccccc1)Cc1ccccc1,n,3.3µM,n,u,n,u
CC(C)c1nc2sc(C(=O)O)c(N)c2c2c1CCCC2,n,13.1µM,n,n,n,u
O=C(CSc1n[nH]c(=O)n1Cc1ccco1)Nc1ccccc1Cl,n,4.7µM,n,n,n,u
CCn1c2ccccc2c2cc(NC(=O)c3cccc([N+](=O)[O-])c3C)ccc21,n,u,n,4µM,n,n
CC(=O)Nc1ccc(S(=O)(=O)N2CC3(C)CC2CC(C)(C)C3)cc1 (stereo not drawn),n,n,n,n,n,n
CCOc1cccc2sc(Cl)nc12,n,n,n,n,n,n
CCOc1ccccc1NC(=O)CC(c1ccc(F)cc1)N1Cc2ccccc2C1=O (stereo not drawn),x,x,n,x,x,x
Cc1cccc(N2CCN(C(=O)Cn3ncc4c([nH]c5ccccc54)c3=O)CC2C)c1 (stereo not drawn),x,x,n,x,x,x
O=C(NCc1ccc2c(c1)OCO2)C1CCN(c2ccc(S(=O)(=O)N3CCCC3)cc2)CC1,n,n,n,u,n,10µM
SMILES,AmpC no deterg,Pf growth 96h,AmpC detergent,HCV inhibitor,AMA1 RON2 block,Pf growth 48h
CCC(CO)NCc1ccc(Br)cc1 (stereo not drawn),n,n,n,n,n,n
COc1ccc(-c2sc3ccc(N4CCOCC4)cc3c2C#Cc2ccsc2)cc1,n,x,x,u,n,x
CC(NCc1ccc(Cl)cc1Cl)C(O)c1ccccc1 (stereo not drawn),n,1.5µM,n,n,n,1µM
COc1cccc(CNC(=O)C(CC(C)C)NS(=O)(=O)c2ccc3c(c2)oc(=O)n3C)c1 (stereo not drawn),x,x,n,x,x,x
O=C(COC(=O)COc1ccc2ccccc2c1)Nc1cc(C(F)(F)F)ccc1N1CCOCC1,n,n,u,n,n,n
CCOC(=O)c1c(NC(=O)CSc2nncs2)sc(C)c1-c1ccccc1,n,u,n,u,n,n
O=C1CCCc2cc(S(=O)(=O)NCC3CCC(C(=O)NCc4ccccc4Cl)CC3)ccc2N1 (stereo not drawn),x,x,n,x,x,x
COc1ccccc1OCCn1cc(C#N)c2ccccc21,n,n,n,u,n,u
C=CCN1C(=O)/C(=C\c2ccco2)C(C(=O)OC)=C1C,n,n,u,u,u,n
COC(=O)C1=C(c2ccccc2OCc2ccccc2)C[C@@H]2CC[C@H]1N2C(=O)NCc1cccc(C(F)(F)F)c1,n,u,n,u,n,10µM
CCn1c(=N)c(S(=O)(=O)c2ccc(C)cc2)cc2c(=O)n3ccccc3nc21,n,u,u,x,x,n
CCOC(=O)c1c(-c2ccccc2)csc1NC(=O)CSc1ccccc1,n,n,n,n,n,u
Cc1ccc(S(=O)(=O)N2CCCC(C(=O)N(Cc3cccs3)C3CC3)C2)cc1 (stereo not drawn),n,13.1µM,n,15.8µM,n,5.22µM
CCOc1ccc(NC(=O)CSc2ncc(-c3ccc(F)cc3)n2Cc2ccco2)cc1,n,u,n,10µM,n,u
CC(C)c1noc(-c2ccccc2OCC(=O)Nc2cccc([N+](=O)[O-])c2)n1,x,x,n,x,x,x
COc1ccccc1-c1nn(CCC(=O)Nc2ccccc2)c2nc(C)cc(C)c12,x,x,n,x,x,x
CCN1C(=O)/C(=C\c2ccco2)C(C(=O)OC)=C1C,n,n,n,12.6µM,n,u
CCN(C(=O)Nc1cn(CC(C)C)c(=O)c2ccccc12)c1cc(C)ccc1C,x,x,n,x,x,x
Fc1ccc(CNCCc2ccc3c(c2)OCO3)cc1,n,n,u,n,n,n
O=C(Nc1ccccc1)c1ccc(Br)c(S(=O)(=O)N2CCCCC2)c1,x,x,n,x,x,x
CN1CCN(CCCNC(=O)c2ccc(/C=C3\Oc4ccccc4N(Cc4ccccc4F)C3=O)cc2)CC1,n,n,n,14µM,n,u
CCc1ccc(OCC(=O)Nc2c(C(=O)c3ccc(Br)cc3)oc3ccccc23)cc1,x,x,n,x,x,x
CCOc1ccc(C(=O)N2CCN(Cc3cc(=O)n4nc(-c5ccccc5Cl)sc4n3)CC2)cc1,x,x,n,x,x,x
C=CCn1c(=NC(=O)c2ccco2)sc2cc(C(=O)OCC)ccc21,n,6.57µM,n,n,n[2.32 µM],n
COc1cc(C2Nc3ccccc3-c3nnc(SCc4ccc(C)cc4)nc3O2)cc(OC)c1O (stereo not drawn),x,x,n,x,x,x
COc1cccc(NC(=O)C(=O)NCCC2CCCCN2S(=O)(=O)c2ccccc2)c1 (stereo not drawn),n,n,n,3.98µM,n,n
COC(=O)C1=C(N)N(c2ccc(F)cc2)C2=C(C(=O)CCC2)C1c1ccc2c(c1)OCO2 (stereo not drawn),n,n,n,n,n,10µM
